Experimental data: PubChem BioAssay
Activity calls are given as the source filed them. No rule for the calls is given here.

Target: Pantothenate synthetase (Mycobacterium tuberculosis (strain ATCC 25618 / H37Rv)) (UniProt P9WIL5)
Experiment: Coupled enzyme confirmation of inhibitors against recombinant Mtb PanC (AID 375);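 also: 0% = full reaction with vehicle and 100% = no enzyme background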
Details: coupled enzyme assay; at 10 µM, active compounds read high

Sequence of Pantothenate synthetase (Mycobacterium tuberculosis (strain ATCC 25618 / H37Rv)) (P9WIL5 whole entry, looked up): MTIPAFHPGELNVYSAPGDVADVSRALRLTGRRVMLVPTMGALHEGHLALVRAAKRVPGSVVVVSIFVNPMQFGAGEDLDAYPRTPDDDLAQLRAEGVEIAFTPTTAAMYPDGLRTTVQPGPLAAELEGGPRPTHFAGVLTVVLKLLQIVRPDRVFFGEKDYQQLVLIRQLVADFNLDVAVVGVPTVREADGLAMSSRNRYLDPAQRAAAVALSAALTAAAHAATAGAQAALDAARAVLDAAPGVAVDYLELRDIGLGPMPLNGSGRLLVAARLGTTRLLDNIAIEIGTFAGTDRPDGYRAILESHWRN

Structure (SMILES) | inhibition
CCn1cc(C(=O)NCC2COc3ccccc3O2)c2cc(OC)c(OC)cc2c1=O (stereo not given) | 11% (inactive)
O=C(COC(=O)Cc1cccc(C(F)(F)F)c1)NCC1CCCO1 (stereo not given) | 3% (inactive)
CC(C)(C)NC(=O)Nc1ccccc1C(N)=O | 5% (inactive)
C[N+]1=C2CCCCCN2C(O)(c2ccccc2)C1 (stereo not given) | 7% (inactive)
CCn1nnnc1SCC(=O)Nc1nnc(C(C)C)s1 | 3% (inactive)
O=C(Nc1nnc(-c2ccc(Cl)cc2)o1)C1CCCCC1 | 0% (inactive)
COc1ccccc1N1CCN(C(=O)c2ccc(S(=O)(=O)N3CCCCCC3)cc2)CC1 | 2% (inactive)
Cc1cc(NS(=O)(=O)c2ccc(Nc3nc(-c4sc(N)nc4C)cs3)cc2)no1 | 4% (inactive)
COc1ccc(C(=O)N2CCN(S(=O)(=O)c3cc(Cl)ccc3OC)CC2)cc1 | 5% (inactive)
COc1ccc(C(=O)CSc2nnc(CNc3ccc(C)cc3C)o2)cc1 | 2% (inactive)
Cc1onc(-c2ccccc2Cl)c1C(=O)Nc1cccnc1 | 5% (inactive)
CC(C)(C)OC(=O)N1CC=C2C(C#N)=C(N)C(C#N)(C#N)C(c3cccs3)C2C1 (stereo not given) | 0% (inactive)
CCOc1ccc(N(CC(=O)Nc2ccc(C)c(C)c2)S(=O)(=O)c2c(C)noc2C)cc1 | 0% (inactive)
CCCC(=O)O[C@]1(C(=O)COC(C)=O)CC[C@H]2[C@@H]3C[C@H](F)C4=CC(=O)C=C[C@]4(C)[C@@]3(F)[C@@H](O)C[C@@]21C | 0% (inactive)
O=C(COc1ccccc1Cl)OCC(=O)N1CCN(S(=O)(=O)c2ccccc2)CC1 | 8% (inactive)
